Over roughly 33,000 sequences, “e-score” has its median near -0.037; the highest 2% begin near 0.34. The list comes from a sample in which the highest values are over-represented; it also holds similar and randomly drawn sequences.

This experiment has as its target T1, GST-Rok (full length) (Bacillus subtilis subsp. subtilis str. …, UniProt O34857 1-191).
T1 sequence: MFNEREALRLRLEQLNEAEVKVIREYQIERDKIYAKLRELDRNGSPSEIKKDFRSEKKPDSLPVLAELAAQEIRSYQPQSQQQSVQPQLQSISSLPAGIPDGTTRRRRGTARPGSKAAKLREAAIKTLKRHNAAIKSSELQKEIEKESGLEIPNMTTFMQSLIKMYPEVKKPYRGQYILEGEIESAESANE
Kind of experiment: protein binding microarray; Rok is a gene silencer of Bacillus subtilis; high values mean tight binding. To be noted: protein: recombinant; tags: GST (pTH5325, pDEST15-Magic modified); dsDNA, one strand shown. A digest of the protocol:
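Each has a 25-mer constant primer and a 35-mer variable part from a de Bruijn sequence of order 10, covering every non-palindromic 8-mer at least 32 times (palindromic 16). Preference for each 8-mer is given as a rank-based, unitless enrichment score (E-score). Its range runs from 0.5 (most favored) to −0.5 (most disfavored).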
With GGTGTCGA, the binding signal was determined as -0.128 E-score. Then TATTAATA, with 0.368 E-score. With CAGAACTA, the binding signal amounted to 0.301 E-score.

As to TCCTATCA, the binding signal was 0.123 E-score. Then CAAGCAGC, with -0.0674 E-score; and CGGTATAA, with 0.28 E-score; and ACTAGTCG, with 0.292 E-score. As for AAAATAGT, the binding signal stood at 0.407 E-score. Under GTCGTTTA stands 0.0636 E-score; under AATATTCG, 0.255 E-score; under CATAATAA, 0.252 E-score. On to AGTTACTC, for which the binding signal is 0.188 E-score. Under CATCTATC stands 0.289 E-score; under GCAGAACC, -0.0431 E-score. Under AGATTACG stands 0.17 E-score.

In the case of AAGCGTCG, the binding signal stood at -0.184 E-score. Under AACATCAA stands 0.0614 E-score. Under GCTTTCTA stands 0.224 E-score; under CTATATAA, 0.345 E-score.

Consider AAATCTAT, for which the binding signal stood at 0.315 E-score.

TAAATGTA: the binding signal stood at 0.411 E-score. Under GCTATACA stands 0.201 E-score; under ATTTATAC, 0.356 E-score; under AATTCTAT, 0.31 E-score.

For the sequence CCGATATA, the binding signal worked out at 0.297 E-score. Then AACAACAC, with -0.114 E-score; and GAAAATAA, with 0.145 E-score; and CCCGGTAG, with -0.134 E-score.

For the sequence CAAACCTA, the binding signal was 0.145 E-score. Under CAACTATA stands 0.307 E-score; under ACATCTCG, -0.0379 E-score. Under AGCTAGTC stands 0.078 E-score.

AAGTAGAG: the binding signal was 0.104 E-score. Then AAGTTACA, with 0.18 E-score; and AAAAGTTC, with 0.114 E-score; and GGGTTGCA, with -0.161 E-score. Then ATTACTGC, with 0.138 E-score; and GATAAATA, with 0.313 E-score. Under AAGCTAGC stands 0.137 E-score.

As for CGTGGCTC, the binding signal was determined as -0.0956 E-score. Then ATAGAATG, with 0.181 E-score.

Turning to ATAGTTTG, the binding signal came to 0.364 E-score. GACTTATA: the binding signal is 0.257 E-score. GACCCAGA: the binding signal worked out at -0.174 E-score.

Take GGTTGGTA: the binding signal was 0.109 E-score. Turning to GAACCTAC, the binding signal stood at 0.15 E-score. Then TATTGAAA, with 0.0126 E-score. Then ATAGAATA, with 0.356 E-score; and AGATTAAT, with 0.346 E-score; and TGTCCAAA, with 0.0695 E-score. Then CTAATGAC, with -0.05 E-score; and CTGCCCAC, with -0.168 E-score. As for GTTAACTA, the binding signal turned out to be 0.359 E-score. Under CTACCAAC stands 0.164 E-score; under CTAGTTGC, 0.281 E-score. Under ACAGAGGC stands -0.125 E-score; under ACCTATTG, 0.182 E-score.

Consider ATATAATA, for which the binding signal is 0.452 E-score. Then GGTACTAC, with 0.212 E-score. Under CGTAATTA stands 0.328 E-score. In the case of CGCGTTAG, the binding signal stood at 0.07 E-score.

Consider ATTCTACA, for which the binding signal stood at 0.42 E-score. Under GAATAATA stands 0.271 E-score; under CGTACAAC, 0.103 E-score. Then AATGGTAG, with 0.398 E-score; and AGCGTCTA, with 0.0457 E-score. Then AGCGCAAA, with 0.0549 E-score; and CTAATCGA, with 0.122 E-score; and CTACCATA, with 0.328 E-score. Regarding CAAATACC, the binding signal was determined as 0.126 E-score. Under CACTCAAC stands -0.00301 E-score.

With GCATACTA, the binding signal worked out at 0.325 E-score. Under ATTATATC stands 0.377 E-score; under AATAGAAC, 0.0621 E-score. Under CAGTACTG stands 0.0294 E-score; under CGACTACG, -0.0988 E-score; under TGGCGCAA, -0.0245 E-score.

CATGGTCA: the binding signal turned out to be -0.1 E-score. Under AAAAAATA stands 0.314 E-score; under ACTATATA, 0.453 E-score; under ATTAGATA, 0.367 E-score.

As for CCTCTAAC, the binding signal is -0.0188 E-score. Then CTATAGAG, with 0.0607 E-score; and AGCTAGTA, with 0.373 E-score; and AGTCCCAT, with -0.144 E-score.

With ATTACTGG, the binding signal came to -0.0684 E-score. On to ACGGTAAA, for which the binding signal was 0.349 E-score. Then ACAACTAC, with 0.311 E-score; and ATACCGAT, with 0.342 E-score. Under TGTTAACA stands 0.207 E-score; under CATTCTAC, 0.407 E-score; under CACGGTAG, 0.264 E-score.

For AAAACTAG, the binding signal worked out at 0.334 E-score. For AATATATC, the binding signal was 0.412 E-score.

Take CTATTATC: the binding signal was 0.214 E-score.

CATCGTAA: the binding signal is 0.169 E-score.

Consider ATGCGGCA, for which the binding signal was determined as 0.0193 E-score. In the case of GTCGCTAA, the binding signal amounted to 0.16 E-score. Take ATAGATAC: the binding signal is 0.331 E-score.

As to ACCCTAAA, the binding signal came out at 0.024 E-score. For CAATATAA, the binding signal came out at 0.213 E-score.

CCTAACGA: the binding signal was found to be -0.117 E-score. Under CTAAAGAG stands 0.00604 E-score; under AGCCCGTG, -0.00226 E-score; under GCGGTAGA, 0.337 E-score. TCTATTCA: the binding signal was 0.0926 E-score. Then GAATGTAA, with 0.21 E-score; and CTATATCC, with 0.0894 E-score; and GCTAGTGA, with 0.0873 E-score. Then TATATATA, with 0.477 E-score. Consider CGCTTTTC, for which the binding signal amounted to 0.046 E-score. Then AGTGATTG, with -0.118 E-score; and ATTAGTTC, with 0.172 E-score; and CGACGTAC, with -0.0209 E-score.

The values are drawn from PMC6212790, “How bacterial xenogeneic silencer rok distinguishes foreign from self DNA in its resident genome”.
